Reference: PubChem BioAssay (Tox21)
A number with no mark means an inactive call. Results filed as inconclusive are left out. A call without a number means that no potency is given here. Activity calls are given as the source filed them. Unless noted, the call rests on the fitted dose curve.

Columns and labels:
[1] = Nuclear factor erythroid 2-related factor 2/antioxidant responsive element (Nrf2/ARE) small molecule agonists: qHTS cell viability counter screen in human keratinocytes (AID 1919968; active means well fitted curve in the direction sought with a large enough effect in the repeat runs; an effect the other way counts as inactive or inconclusive; further: nearly all actives have a fitted effect of over 55% in size)
In short: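 Seed 1,500 KeratinoSens cells per well, then incubate 5 h at 37 C/5% CO2. Add compounds in DMSO and incubate 23 h. Add CellTiter-Fluor, wait 1 h and read fluorescence.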

[2] = Nuclear factor erythroid 2-related factor 2/antioxidant responsive element (Nrf2/ARE) small molecule agonists: luciferase reporter gene qHTS assay in human keratinocytes (AID 1919969); further: nearly all actives have a fitted effect of over 35% in size; further: potency means the concentration at half of the fitted maximal effect
[3] = molecular target: Gonadotropin-releasing hormone receptor (Homo sapiens) (UniProt P30968); assay: Human gonadotropin-releasing hormone receptor (GnRHR) small molecule agonists, calcium flux assay in GnRHR-HEK293 cells (AID 1920063); further: nearly all actives have a fitted effect of over 35% in size
Chain of Gonadotropin-releasing hormone receptor (Homo sapiens) (P30968 whole entry, looked up): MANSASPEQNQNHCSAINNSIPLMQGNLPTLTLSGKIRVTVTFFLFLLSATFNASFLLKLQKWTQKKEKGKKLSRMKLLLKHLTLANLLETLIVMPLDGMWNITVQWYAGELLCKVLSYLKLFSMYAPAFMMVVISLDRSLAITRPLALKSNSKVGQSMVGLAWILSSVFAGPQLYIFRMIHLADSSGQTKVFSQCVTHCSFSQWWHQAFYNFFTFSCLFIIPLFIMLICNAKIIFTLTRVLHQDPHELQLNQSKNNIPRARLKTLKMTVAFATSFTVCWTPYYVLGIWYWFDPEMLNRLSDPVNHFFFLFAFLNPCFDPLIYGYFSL
In short: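 Cells: HEK293 stably expressing human GnRHR. Steps: overnight (18 h) culture, 1 h calcium dye loading at 37 C, compound addition, kinetic fluorescence read at 480/540 nm. Each compound tested at 15 concentrations in triplicate.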

[4] = molecular target: KiSS-1 receptor (Homo sapiens) (UniProt Q969F8); assay: Human kisspeptin (KISS1R) small molecule agonists, calcium flux assay in KISS1R-HEK293 cells (AID 1920064; active means well fitted curve in the direction sought with a large enough effect in the repeat runs; an effect the other way counts as inactive or inconclusive)
Chain of KiSS-1 receptor (Homo sapiens) (Q969F8 whole entry, looked up): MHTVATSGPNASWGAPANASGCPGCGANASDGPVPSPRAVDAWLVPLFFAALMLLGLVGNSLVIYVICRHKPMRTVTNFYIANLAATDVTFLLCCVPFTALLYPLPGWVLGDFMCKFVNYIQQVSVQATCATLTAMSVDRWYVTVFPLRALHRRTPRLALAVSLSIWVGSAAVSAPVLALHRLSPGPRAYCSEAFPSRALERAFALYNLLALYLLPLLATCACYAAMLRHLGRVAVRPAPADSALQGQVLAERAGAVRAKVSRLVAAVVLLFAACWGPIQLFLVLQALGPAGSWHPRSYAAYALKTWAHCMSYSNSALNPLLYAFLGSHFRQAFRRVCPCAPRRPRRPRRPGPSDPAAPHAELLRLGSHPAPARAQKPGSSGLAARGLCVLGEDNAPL
In short: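 Cells plated and incubated 18 h; dye added, 1 h at 37 C; compounds in DMSO pinned in; signal read at 480/540 nm every second for 3 min. Each compound tested at 15 concentrations in triplicate.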

[5] = p53 small molecule agonists, cell-based qHTS assay with human liver microsomes (AID 1963577);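 further: p53 response element beta-lactamase reporter cells with liver microsomes plus NADPH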
In short: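 16 h, 37 C exposure of p53RE-bla cells to compounds with human liver microsomes and NADPH (0.5 mg/mL final each); detection via LiveBLAzer mixture, 2 h dark at room temperature.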

[6] = p53 small molecule agonists, cell-based qHTS assay with rat liver microsomes (AID 1963578)
In short: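 With rat liver microsomes and NADPH present (0.5 mg/mL final each), p53RE-bla cells are treated with compound for 16 h at 37 C. LiveBLAzer detection mixture is then applied for 2 h at room temperature in the dark.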

[7] = p53 small molecule agonists, cell-based qHTS assay with human liver microsomes: qHTS cell viability counter screen (AID 1963579); further: nearly all actives have a fitted effect of over 45% in size
In short: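 In this multiplexed counter screen, the reporter plates were subsequently treated with CellTiter-Glo so that cell viability, reflected by luminescence, could be recorded for p53RE-bla cells dosed 16 h with compounds under microsomal activation (HLM and NADPH).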

[8] = p53 small molecule agonists, cell-based qHTS assay with rat liver microsomes: qHTS cell viability counter screen (AID 1963580); further: nearly all actives have a fitted effect of over 45% in size
In short: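 p53RE-bla HCT-116 cells were exposed 16 h at 37 C to compounds with rat liver microsomes (0.5 mg/mL) and NADPH (0.5 mg/mL). Viability was measured in the same wells as ATP content by CellTiter-Glo luminescence.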

[9] = p53 small molecule agonists, cell-based qHTS assay: qHTS cell viability counter screen (AID 1963581); further: nearly all actives have a fitted effect of over 45% in size
In short: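 Cells: HCT-116 with p53 response element-driven beta-lactamase. Treatment: 16 h, 37 C, compounds in DMSO. Read: CellTiter-Glo luminescence after 30 min RT.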

[10] = p53 small molecule agonists, cell-based qHTS assay (AID 1963582; active means well fitted activation curve with a large enough effect in the signal ratio in the repeat runs, not every such curve was filed as active; the % refers to the signal ratio)
In short: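 Quantitative HTS in p53RE-bla cells: after a 5 h settling period, compounds delivered in DMSO were left on cells for 16 h at 37 C, and reporter induction was measured as fluorescence following 2 h substrate loading.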

[11] = molecular target: 5-hydroxytryptamine receptor 2A (Homo sapiens) (UniProt P28223); assay: 5-hydroxytryptamine receptor 2A (HTR2A) small molecule antagonists, cell-based qHTS assay (AID 1963586); further: nearly all actives have a fitted effect of over 45% in size
Chain of 5-hydroxytryptamine receptor 2A (Homo sapiens) (P28223 whole entry, looked up): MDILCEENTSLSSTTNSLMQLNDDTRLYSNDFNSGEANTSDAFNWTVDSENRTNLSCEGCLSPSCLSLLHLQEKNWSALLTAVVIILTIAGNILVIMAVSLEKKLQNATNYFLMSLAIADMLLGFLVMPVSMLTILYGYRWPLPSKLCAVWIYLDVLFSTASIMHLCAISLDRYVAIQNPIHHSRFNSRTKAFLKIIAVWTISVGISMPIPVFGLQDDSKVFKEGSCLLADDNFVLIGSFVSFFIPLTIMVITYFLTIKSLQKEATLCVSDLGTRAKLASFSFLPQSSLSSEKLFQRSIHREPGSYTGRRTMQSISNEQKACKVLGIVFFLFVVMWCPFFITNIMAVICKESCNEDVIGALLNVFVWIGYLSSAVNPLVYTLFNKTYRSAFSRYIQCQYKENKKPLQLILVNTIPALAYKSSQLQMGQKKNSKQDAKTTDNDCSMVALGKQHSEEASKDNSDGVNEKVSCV
In short: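 Antagonist-mode intracellular calcium assay: DOI (4 nM) added after 5 min compound pre-incubation at room temperature to dye-loaded HTR2A-CHO cells. Fluorescence followed for 3 min, sampled every second.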

[12] = molecular target: Muscarinic acetylcholine receptor M1 (Homo sapiens) (UniProt P11229); assay: Cholinergic receptor muscarinic 1 (CHRM1) small molecule antagonists, cell-based qHTS assay (AID 1963588); further: nearly all actives have a fitted effect of over 40% in size; further: potency means the concentration at half of the fitted maximal effect
Chain of Muscarinic acetylcholine receptor M1 (Homo sapiens) (P11229 whole entry, looked up): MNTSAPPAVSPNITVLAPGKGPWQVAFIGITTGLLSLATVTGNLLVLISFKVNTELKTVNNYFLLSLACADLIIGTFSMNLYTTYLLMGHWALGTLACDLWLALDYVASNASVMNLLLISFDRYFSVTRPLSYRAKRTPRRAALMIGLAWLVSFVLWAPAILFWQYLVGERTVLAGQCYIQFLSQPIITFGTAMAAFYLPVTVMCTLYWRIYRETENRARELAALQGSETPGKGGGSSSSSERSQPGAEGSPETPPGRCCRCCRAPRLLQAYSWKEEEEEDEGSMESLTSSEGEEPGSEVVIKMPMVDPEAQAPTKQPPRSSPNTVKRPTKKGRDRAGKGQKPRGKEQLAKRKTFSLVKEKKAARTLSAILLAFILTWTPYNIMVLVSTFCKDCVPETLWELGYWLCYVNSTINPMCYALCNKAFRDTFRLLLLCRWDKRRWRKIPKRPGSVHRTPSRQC
In short: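 CHRM1-CHO calcium-flux assay, antagonist mode. Cells were seeded 18 h, dye-loaded 1 h at 37 C and given compound for 5 min at RT, then acetylcholine was added at 50nM. FDSS fluorescence was read 3 min; 15 concentrations, three runs.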

[13] = molecular target: Muscarinic acetylcholine receptor M1 (Homo sapiens) (UniProt P11229); assay: Cholinergic receptor muscarinic 1 (CHRM1) small molecule agonists, cell-based qHTS assay (AID 1963589); further: nearly all actives have a fitted effect of over 35% in size
In short: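 Agonist-mode qHTS in CHO cells stably carrying human muscarinic M1. Intracellular calcium is tracked by fluorescence every second after compound transfer; each compound runs at 15 concentrations in three independent runs.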

[14] = cAMP Responsive Elements (CRE) small molecule agonists, cell-based qHTS assay (AID 1963590)
In short: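 Agonist mode qHTS in CRE-bla HEK 293T cells: compounds dosed from DMSO for 3 h at 37 C/5% CO2, followed by LiveBLAzer B/G FRET substrate for 2 h at room temperature.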

[15] = cAMP Responsive Elements (CRE) small molecule antagonists, cell-based qHTS assay (AID 1963591; active means well fitted inhibition curve with a large enough effect in the signal ratio in the repeat runs, not every such curve was filed as active; the % refers to the signal ratio)
In short: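 Antagonist mode: test compounds are co-incubated with the adenylyl cyclase activator NKH477 (0.25 uM final) on CRE-bla HEK293T cells for 3 h at 37 °C, followed by LiveBLAzer substrate loading.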

[16] = molecular target: Beta-2 adrenergic receptor (Homo sapiens) (UniProt P07550); assay: Adrenergic beta2 receptor (ADRB2) small molecule antagonists, cell-based qHTS assay (AID 1963592); further: series mostly up to about 92 µM; nearly all actives have a fitted effect of over 50% in size
Chain of Beta-2 adrenergic receptor (Homo sapiens) (P07550 whole entry, looked up): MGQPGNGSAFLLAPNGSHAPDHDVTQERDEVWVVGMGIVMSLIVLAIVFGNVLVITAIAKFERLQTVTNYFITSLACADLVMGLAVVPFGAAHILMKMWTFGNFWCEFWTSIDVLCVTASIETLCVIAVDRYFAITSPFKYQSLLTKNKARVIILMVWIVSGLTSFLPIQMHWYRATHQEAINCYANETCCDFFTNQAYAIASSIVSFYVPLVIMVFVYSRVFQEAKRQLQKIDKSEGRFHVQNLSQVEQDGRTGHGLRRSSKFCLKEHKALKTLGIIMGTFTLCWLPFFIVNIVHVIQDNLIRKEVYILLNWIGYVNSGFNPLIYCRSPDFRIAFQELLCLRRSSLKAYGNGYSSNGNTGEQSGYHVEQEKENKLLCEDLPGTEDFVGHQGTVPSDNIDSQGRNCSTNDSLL
In short: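 Cells (CHO, stable ADRB2 overexpression) incubated 18-20hr at 37C; compounds added from DMSO; agonist mix (1nM isoproterenol, 100uM IBMX, 25uM Ro-20-1724) added; 0.5hr RT; d2-cAMP and anti-cAMP-cryptate added; 1hr RT; 665/615 nm read.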

[17] = molecular target: D(2) dopamine receptor (Homo sapiens) (UniProt P14416); assay: Dopamine D2 receptor (DRD2) small molecule agonists, cell-based qHTS assay (AID 1963594); further: nearly all actives have a fitted effect of over 35% in size
Chain of D(2) dopamine receptor (Homo sapiens) (P14416 whole entry, looked up): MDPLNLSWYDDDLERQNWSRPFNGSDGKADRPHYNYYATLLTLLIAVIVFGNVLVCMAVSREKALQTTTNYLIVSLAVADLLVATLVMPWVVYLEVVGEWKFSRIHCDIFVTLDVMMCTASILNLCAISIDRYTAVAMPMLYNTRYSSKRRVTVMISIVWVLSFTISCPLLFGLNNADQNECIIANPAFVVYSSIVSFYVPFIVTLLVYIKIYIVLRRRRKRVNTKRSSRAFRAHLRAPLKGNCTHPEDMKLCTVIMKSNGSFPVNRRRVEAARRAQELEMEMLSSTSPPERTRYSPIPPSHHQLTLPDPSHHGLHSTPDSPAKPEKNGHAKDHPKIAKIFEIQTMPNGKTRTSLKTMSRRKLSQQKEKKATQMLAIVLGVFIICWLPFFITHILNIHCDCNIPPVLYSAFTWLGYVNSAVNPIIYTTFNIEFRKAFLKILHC
In short: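 HEK293 cells stably expressing human DRD2, pre-treated with PDE inhibitor Ro20-1724 (0.1 mM final) and compound 10 min at room temperature, then stimulated with NKH477 (200nM […]) for 30 min. cAMP read by HTRF (665/620 nm).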

[18] = molecular target: D(2) dopamine receptor (Homo sapiens) (UniProt P14416); assay: Dopamine D2 receptor (DRD2) small molecule antagonists, cell-based qHTS assay (AID 1963595; active means well fitted inhibition curve with a large enough effect in the signal ratio in the repeat runs, with a control signal flat; the % refers to the signal ratio)
In short: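 Antagonist mode in DRD2-HEK293 cells: after compound addition with 0.1 mM Ro20-1724, cells received quinpirole (12 nM) and NKH477 (200 nM) for 30 min at room temperature; HTRF cAMP read after 1 h detection.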

[19] = molecular target: 5-hydroxytryptamine receptor 2A (Homo sapiens) (UniProt P28223); assay: 5-hydroxytryptamine receptor 2A (HTR2A) small molecule agonists, cell-based qHTS assay (AID 1963587); further: nearly all actives have a fitted effect of over 30% in size
In short: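 CHO cells stably expressing human HTR2A, plated 18 h, loaded with calcium dye 1 h at 37 C. Agonist mode: compounds added and intracellular calcium fluorescence recorded kinetically for 2 min at 1 sec intervals.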

[20] = G protein-coupled receptor (GPCR) small molecule agonists, calcium flux assay: HEK293 wild type cell line counter screen (AID 1920065)
In short: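 Counter-screen of the Tox21 10K library for non-specific calcium release: dye-loaded cells received compounds in DMSO and were monitored by kinetic fluorescence (480/540 nm, 3 min). Fifteen concentrations, run in triplicate.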

SMILES | Potency [1] | Potency [2] | Potency [3] | outcome [4] | Potency [5] | Potency [6] | Potency [7] | Potency [8] | Potency [9] | Potency [10] | Potency [11] | Potency [12] | Potency [13] | Potency [14] | Potency [15] | Potency [16] | Potency [17] | Potency [18] | Potency [19] | outcome [20]
CC(O)CN(CCCN(C)C)CCCN(C)C (stereo not drawn) | inactive | inactive | inactive | inactive | inactive | inactive | inactive | inactive | inactive | inactive | inactive | inactive | inactive | inactive | inactive | inactive | inactive | inactive |  | 
C[C@]12C=CC(=O)C=C1[C@@H](F)C[C@@H]1[C@@H]2[C@@H](O)C[C@@]2(C)[C@H]1CC[C@]2(O)C(=O)CO | inactive | inactive | inactive | inactive | inactive | inactive | inactive | inactive | inactive | inactive | inactive | inactive | inactive |  | inactive | inactive | inactive | inactive | inactive | 
C=CC(C)(CCC=C(C)C)OC(=O)c1ccccc1 (stereo not drawn) | inactive | 24.3 µM (active) | inactive | inactive | inactive | inactive | inactive | inactive | inactive | inactive |  | inactive | inactive | inactive | inactive | inactive | inactive | inactive |  | 
CS(=O)(=O)c1ccc([C@@H](C[C@H]2CCC(=O)C2)C(=O)Nc2cnccn2)cc1Cl | inactive | inactive | inactive | inactive | inactive | inactive | inactive | inactive | inactive | inactive | inactive | inactive | inactive |  |  | inactive |  |  | inactive | 
CCCN(CCC)C(=O)C(CCC(=O)OCCCN1CCN(CCOC(=O)Cc2c(C)n(C(=O)c3ccc(Cl)cc3)c3ccc(OC)cc23)CC1)NC(=O)c1ccccc1 (stereo not drawn) | inactive | inactive | inactive | inactive | inactive | inactive | inactive | inactive | inactive |  |  |  | inactive |  |  | inactive | inactive |  | inactive | 
C=CCCCCCCCCC=O | inactive | inactive | inactive | inactive | inactive | inactive | inactive | inactive | inactive | inactive |  | inactive | inactive |  |  | inactive | inactive | inactive | inactive | 
OCCCO | inactive | inactive | inactive | inactive | inactive | inactive | inactive | inactive | inactive | inactive | inactive |  |  | inactive | inactive | inactive | inactive | inactive | inactive | 
CNS(=O)(=O)CCc1ccc2[nH]cc(C3CCN(C)CC3)c2c1 | inactive | inactive | inactive | inactive | inactive | inactive | inactive | inactive | inactive | inactive |  | inactive | inactive | inactive | inactive |  | inactive | inactive | inactive | 
Cc1ccco1 | inactive | inactive | inactive | inactive |  |  | inactive | inactive |  | inactive | inactive | inactive | inactive | inactive | inactive | inactive | inactive | inactive |  | inactive
Cc1cc(C)c(O)c(C(C)(C)C)c1 | inactive | inactive | inactive | inactive | inactive | inactive | inactive | inactive | inactive | inactive |  |  | inactive |  | inactive | inactive | inactive | inactive |  | 
CC(N)C(=O)OC(C)(C)Cc1ccc(Cl)cc1 (stereo not drawn) | inactive | inactive | inactive | inactive | inactive | inactive | inactive | inactive | inactive | inactive | inactive | inactive | inactive | inactive | inactive | inactive |  | inactive |  | 
CC[N+]1(CC)CCC(=C(c2ccccc2)c2ccccc2)C1C (stereo not drawn) | inactive | inactive | inactive | inactive | inactive | inactive | inactive | inactive | inactive | inactive |  | 0.0259 µM (active) | inactive | inactive | inactive | inactive | inactive | inactive |  | 
Cc1cccc(C)c1NC(=O)c1ccccc1C(=O)O | inactive | inactive | inactive | inactive | inactive | inactive | inactive | inactive | inactive | inactive | inactive | inactive |  | inactive | inactive | inactive |  | inactive | inactive | 
